HTT aggregate: reduces HttQ103-GFP aggregates in PC12 cells | PC12 HttQ103-GFP aggregates, Acumen cytometry, 40 h | Potency, µM (doses to about 46.1 µM), actives largely listed as inhibitors | 1.1% of 220,000 active | AID 1688; also: nearly all actives have a fitted effect of over 60% in size
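Multiplexed with ATP-based cell death, this channel scores GFP aggregates in PC12 cells expressing inducible HTTex1-Q103-GFP. Induction used 100 nM tebufenozide; compounds were tested in concentration series.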
HepG2 viability: counter-screen for TGF-b inhibitors: cytotoxicity in HepG2 cells | HepG2 CAGA-GFP viability, ATP luminescence, 18 h | Potency, µM (series often up to 46.1 µM), hits mostly cytotoxic | 0.76% of 410,000 active | AID 588856
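CellTiter-Glo luminescence gave cytotoxicity after 18 hours at 37 degrees C. The cells were HepG2 CAGA-GFP in 1% FBS DMEM, stimulated with 500 pg/mL TGF-beta after compound addition. %Activity was normalised to no-cell wells (complete cell-killing) and DMSO (no toxicity), and curves were fitted and classified.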
TGFb SMAD3 inh: inhibitors of TGF-b signaling. AID 588855. Potency, µM (doses to about 46.1 µM), hits mostly inhibitors. HepG2 CAGA-GFP TGF-b/SMAD3 reporter, GFP fluorescence, 18 h; TGF-beta stimulated, 500 pg/mL final. 1.2% of 410,000 active; also: nearly all actives have a fitted effect of over 65% in size
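Using HEPG2 CAGA-GFP reporter cells at 1000 cells/well, we pinned test compounds, stimulated with recombinant TGF-beta (500 pg/mL final) and measured total well GFP after 18 h.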
ATXN2 expr inh: inhibitors of ATXN2 expression; HEK-293 ATXN2-luciferase reporter, luminescence, 24 h; Potency, µM (titrated, usually from 57 µM), actives largely listed as inhibitors; 0.72% of 360,000 active; AID 1745845; also: nearly all actives have a fitted effect of over 55% in size
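ATXN2-luciferase reporter cells (luciferase flanked by upstream and downstream ATXN2 gene portions) were treated 24 h at 37 °C with compounds at up to 57 uM. SteadyGlo luminescence gave expression; GF-AFC fluorescence gave viability.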
S2 tox: cell viability loss in ATXN counter-screen. S2 cells (HEK-293 line with an ATXN2-luciferase reporter) viability, CellTiter-Fluor protease fluorescence, 24 h. Potency, µM (top dose mostly 56.7 µM), hits mostly cytotoxic. 0.49% of 400,000 active. AID 651635; also: nearly all actives have a fitted effect of over 40% in size
HTT ATP protect: protects HTT-Q103 PC12 cells, measured by ATP. PC12 HTT-Q103 induced, cytoprotection, ATP luminescence, 40 h. Potency, µM (titrated, usually from 56.4 µM), actives largely listed as activators. 0.14% of 230,000 active; also: nearly all actives have a fitted effect of over 45% in size
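Stable PC12 Q103-GFP cells in serum-supplemented, phenol red-free DMEM; induction by tebufenozide at 100 nM final; compound dose series; cell viability quantified luminescently from ATP.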
A number is an active result; n = inactive; u = inconclusive; x = no result shown; [ ] = another dose, or the depositor's remark. This is a sample that favours compounds with a hit; in the whole collection about 2.8% have one here. Calls follow the shape of the dose curve; as a rule, active = well fitted curve in the direction sought with a large enough effect; inconclusive = small, poorly fitted or top-dose-only effect, or another doubt; inactive = no such curve, though single readings can be large; an effect the other way counts as inactive or inconclusive.

SMILES | HTT aggregate | HepG2 viability | TGFb SMAD3 inh | ATXN2 expr inh | S2 tox | HTT ATP protect
CCNC(=O)c1cc2c(-c3cc(OCCN4CCCC4)c(Cl)cc3Cl)nc(N)nc2s1 | x | x | x | 1.4µM | x | x
CN(Cc1ccccc1)C(=O)[C@H](Cc1ccc2ccccc2c1)NC(=O)[C@@H]1C[C@@H](O)CN1C(=O)c1cn(C)c2ccccc12 | x | x | x | x | x | n
Clc1nc(NCC2CCCO2)c2[nH]cnc2n1 (stereo not drawn) | x | n | n | x | x | x
C=C1C=CS(=O)(=O)N(Cc2ccccc2)C1 | x | n | n | x | x | x
COc1ccccc1NC(=O)c1c(Nc2ccccc2F)sc(C(=O)Nc2cccc(Cl)c2)c1N | n | n | 16µM | u | u | n[10 µM]
CCCCCCCCSc1nnc(CSc2nc3nc(C)cc(C)n3n2)o1 | 22µM | n | u | n | n | n
O=C1CC(=Nc2ccc([N+](=O)[O-])cc2)NN1c1c(Cl)cc(Cl)cc1Cl | x | n | 16µM | x | n | x
O=c1c(Cl)c(N/N=C/c2ccc(Cl)cc2)cnn1-c1ccccc1 | n | 14µM | u | x | u | n[10 µM]
Cc1cccc(C(=O)N2CCC(=O)N(C(COCc3ccccc3)Cc3ccccc3)CC2)c1 (stereo not drawn) | n | n | n | n | n | x
O=C1COc2ccc(C(=O)/C=C/c3ccccc3)cc2N1 | n | n | 8.9µM | n | n | x
CC(C)(CNC(=O)c1cnn(-c2ncc3c(n2)-c2ccccc2CCC3)c1C1CC1)N1CCOCC1 | x | x | x | x | n | x
C[C@]12C[C@H](O)CC(CO)(CO)C1[C@H](O)C[C@@]13CC4[C@@H](CC12)[C@@]4(C)C3 (stereo partly drawn) | x | x | x | x | x | n
COc1cccc(-c2cccc(-c3nc(C(=O)Nc4ccc(-c5ccccc5)cc4)cc4c3[C@H](CCO)N(S(=O)C(C)(C)C)C4)c2)c1 (stereo partly drawn) | x | n | u | u | n | x
O=C(c1cccc(F)c1)N(Cc1cc2cc3c(cc2nc1N1CCOCC1)CCC3)CC1CCCO1 (stereo not drawn) | x | x | x | x | n | x
Cc1ccccc1Cn1c(CN2CCC(C(=O)NCc3cccnc3)CC2)cc2ccccc21 | x | n | 16µM | u | x | x
CC1(C)COCN1S(=O)(=O)c1ccc(C(=O)Nc2nnc(-c3ccc(Cl)s3)o2)cc1 | n | n | n | 7.94µM | u | n[10 µM]
Cc1ccc(F)cc1CNC(=O)c1cc(COc2ccc3ncccc3c2)on1 | 13µM | n | n | u | n | n
COc1ccc(C)cc1Nc1nc(N)c2ccccc2n1 | x | n | n | n | n | x
CCNC(=S)N1CCN(c2ccccn2)CC1 | n | n | n | n | n | n[10 µM]
O=C(NCCc1ccccc1)c1ccc(CSc2nc3ccncc3n2Cc2ccccc2F)cc1 | x | n | 7.1µM | n | u | x
O=C1NC(c2ccc(Br)cc2)Nc2sc3c(c21)CCC3 (stereo not drawn) | n | n | n | n | n | n
CCOC(=O)COc1ccccc1C1C(C(=O)OC)=C(C)NC2=C1C(=O)c1ccccc12 (stereo not drawn) | x | n | 16µM | n | u | x
COc1ccc(OC)c(Nc2c3ccccc3nc3ccccc23)c1 | x | n | 13µM | 11µM | 14µM | x
CCc1ccc(NS(=O)(=O)c2ccc3[nH]cc(C(=O)N(C)Cc4ccco4)c(=O)c3c2)cc1 | 0.1µM | n | n | n | n | n
COc1ccc(CN2[C@@H](CC(=O)O)c3ccc(/C=C/C(=O)O)cc3S2(=O)=O)cc1 | x | n | n | x | x | x
O=c1c2c([N+](=O)[O-])cc([N+](=O)[O-])cc2sn1Cc1ccccc1 | x | 16µM | u | u | u | x
O=C(c1ccc(Cl)cc1)N1CCCCC(Sc2nnc(-c3ccc4c(c3)OCO4)o2)C1=O (stereo not drawn) | n | n | n | 2.2µM | n | n[10 µM]
COc1ccc(CNc2ccnc(-c3c(C)noc3C)n2)c(OC)c1 | x | x | x | x | x | n
COc1ccc(NC(=O)c2nc(S(=O)(=O)Cc3ccc(C)cc3)ncc2Cl)cc1 | x | 8.9µM | x | x | x | x

Assay outcomes deposited in PubChem BioAssay by National Center for Advancing Translational Sciences (NCATS).
